Bioassay records deposited in PubChem by National Center for Advancing Translational Sciences (NCATS).
IL-2 act: activates IL-2 in a cell-based reporter assay; AID 652025; 360,000 compounds, 0.065% hits; IL-2 activation reporter assay, cell-based qHTS; stimulated with anti-CD3/CD4/CD28 beads; in transgenic mouse T cells; activation, % (series mostly up to about 46 µM); in the data active = activation above about 50%; inconclusive = mostly about 30% to 49%; also: 0% is about no effect
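EGFP and DsRed fluorescence is measured by plate cytometry in unstimulated transgenic mouse T cells exposed to compound for 60 minutes, then stimulated 18 hours at 37 degrees C with anti-CD3/anti-CD4 beads plus anti-CD28.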
BRCA1 expr act: activators of BRCA1 expression | Potency, µM (highest dose often 46.1 µM), for inactives: at the top dose activation, actives largely listed as activators | 380,000 compounds, 1.1% hits | MCF7-BRCA1-FFLuc reporter, luminescence, 48 h; response scale: scaled: vehicle 0%, 10 µM genistein 100%; also: potency is read from the fitted curve at half-maximal effect; nearly all actives have a fitted effect of over 80% in size
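Luminescence from a BRCA1-driven firefly luciferase in MCF7 cells was the read-out, taken 15 min after substrate addition following 48 h compound exposure at 37 °C. Data were normalized to a 10 microM genistein control and DMSO vehicle.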
Apoferritin bind: candidate novel general anesthetic via apoferritin binding | P02791 | apoferritin/1-aminoanthracene competitive binding, fluorescence | Potency, µM (titrated, usually from 77.5 µM), inactives show at the highest dose activity change, negative = displacement, most hits filed as inhibitors | 350,000 compounds, 0.074% hits; also: potency is read from the fitted curve at half-maximal effect; % is scaled to controls: 0 for no effect and ±100 for the full control effect; nearly all actives have a fitted effect of over 20% in size
Target sequence (P02791 2-175 limits assumed): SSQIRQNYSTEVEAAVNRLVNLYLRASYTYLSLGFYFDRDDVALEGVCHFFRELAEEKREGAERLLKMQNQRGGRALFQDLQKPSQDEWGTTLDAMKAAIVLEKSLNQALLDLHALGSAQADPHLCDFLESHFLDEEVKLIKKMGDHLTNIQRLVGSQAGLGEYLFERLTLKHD
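Horse-spleen apoferritin (10 uM) was mixed with 50% saturated 1-aminoanthracene in PBS, exposed to compounds for 10 min at room temperature, and read for fluorescence (ex 380 nm, em 535 nm). Competitive displacement was fitted with a four-parameter Hill equation.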
PKM2 activator: PKM2 (human) enzyme activation. P14618. purified PKM2, Kinase-Glo ATP luminescence, activation; response scale: 0% is enzyme alone, no compound. Potency, µM (top dose mostly 57.5 µM), for the others: top-dose activation, most hits filed as activators. 260,000 compounds, 0.34% hits. AID 1631; also: potency is read from the fitted curve at half-maximal effect; % is scaled to controls: 0 for no effect and ±100 for the full control effect; nearly all actives have a fitted effect of over 55% in size
Target sequence (P14618 whole entry, looked up): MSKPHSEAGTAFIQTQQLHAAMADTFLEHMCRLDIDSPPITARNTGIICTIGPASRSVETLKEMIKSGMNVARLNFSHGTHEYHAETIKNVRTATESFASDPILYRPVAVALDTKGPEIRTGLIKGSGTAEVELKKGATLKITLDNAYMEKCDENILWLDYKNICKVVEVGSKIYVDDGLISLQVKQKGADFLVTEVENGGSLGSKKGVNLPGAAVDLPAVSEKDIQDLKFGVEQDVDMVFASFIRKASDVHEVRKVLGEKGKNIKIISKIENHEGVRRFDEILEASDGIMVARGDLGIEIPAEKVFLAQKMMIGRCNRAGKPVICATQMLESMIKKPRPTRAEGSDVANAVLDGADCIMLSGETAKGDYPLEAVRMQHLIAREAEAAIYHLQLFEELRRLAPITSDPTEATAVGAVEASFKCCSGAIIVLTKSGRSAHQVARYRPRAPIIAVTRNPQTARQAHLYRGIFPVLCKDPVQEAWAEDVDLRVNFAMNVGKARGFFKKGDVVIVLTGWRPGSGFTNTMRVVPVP
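ATP formation by purified human PK-M2, quantified via coupled luciferase luminescence after 1 h at room temperature with 0.1 mM ADP and 0.5 mM PEP final.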
a7 integrin act: activators of alpha7 integrin expression for muscular dystrophy. alpha7betagal myoblasts, beta-gal FDG fluorescence, 48 h. Potency, µM (series often up to 38.3 µM), inactives show at the highest dose activation, actives largely listed as activators. 350,000 compounds, 0.064% hits;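 also: potency is read from the fitted curve at half-maximal effect; 100% = response of the positive control SU9516; nearly all actives have a fitted effect of over 60% in size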
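alpha7betagal+/- myoblasts (passage 13, 250/well) treated 48 h at 37C with compounds at 1:260 dilution of DMSO stock. Lysed, then beta-galactosidase activity read as FDG fluorescence (ex 480/em 540) after 30 min, with pre-read for autofluorescence.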
Active calls of the source: *. Sampled rows, rich in hits. Any-hit rate of the full collection: about 1.3%. Unless noted, calls follow the shape of the dose curve; as a rule, active = well fitted curve in the direction sought with a large enough effect; inconclusive = small, poorly fitted or top-dose-only effect, or another doubt; inactive = no such curve, though single readings can be large; an effect the other way counts as inactive or inconclusive.

`CC(Cc1ccccc1)NC(=O)/C=C/c1ccc(Cl)cc1` (stereo not given) gave IL-2 act 87.1*, BRCA1 expr act 64.5%, Apoferritin bind 0.9%, PKM2 activator 2.3% and a7 integrin act 15.4%.
For CCOC(=O)CCN(SN(C)C(=O)Oc1cccc2c1OC(C)(C)C2)C(C)C the results were Apoferritin bind -9.1%.
For COc1ccc(CCN2CCCC(CN(C)C(=O)c3cc(C)oc3C)C2)cc1 (stereo not given) the results were IL-2 act -1.4, BRCA1 expr act 7.94µM*, Apoferritin bind -12.3%, PKM2 activator -1.6% and a7 integrin act 4.3%.
COc1ccccc1C(=O)Nc1ccc2nc(SCC(=O)N3CCCc4ccccc43)sc2c1 was read as Apoferritin bind 58.6%.
Cc1cc(/C=C/c2cccc3sc(C)[n+](CCCCI)c23)ccc1N(CCCl)CCCl was read as BRCA1 expr act -31.4%.
CCC(=O)Nc1ccc(C(=O)OCc2ccccc2Cl)cc1 was read as IL-2 act 0.5, BRCA1 expr act 7.08µM*, Apoferritin bind -23.3%, PKM2 activator -0.8% and a7 integrin act -33.9%.
`CN(C)c1ccc(/C=C2/C(=N\O)C3CCN2CC3)cc1` gave IL-2 act -1.4, BRCA1 expr act 3.98µM*, Apoferritin bind -12.5%, PKM2 activator -2.8% and a7 integrin act -9.2%.
`CCN(CC)C(=O)c1ccc(NC(=O)c2cccc(F)c2)cc1` gave IL-2 act 1.7, BRCA1 expr act 11.2µM*, Apoferritin bind inconclusive, PKM2 activator -31.4% and a7 integrin act 13.4%.
Screening COc1ccc(CCN2CCC(CNC(=O)c3cnn(-c4ccc(C)cc4)c3C3CCN(C(=O)OC(C)(C)C)CC3)CC2)cc1 returned Apoferritin bind 42.4%.
COc1cc([C@@H]2c3cc4c(cc3[C@@H](OC)[C@H]3COC(=O)[C@H]23)OCO4)cc(OC)c1O was read as IL-2 act -0.3, BRCA1 expr act -62.9%, Apoferritin bind -3.0%, PKM2 activator 31.6µM* and a7 integrin act -5.1%.
`CCOC(=O)c1c(/N=C/C2C(=O)NC(=O)NC2=O)sc2c1CCC2` gave IL-2 act 75.7*, BRCA1 expr act -15.8%, Apoferritin bind -3.4%, PKM2 activator 5.0% and a7 integrin act 1.1%.
`CC(=NCCc1ccccc1)c1c(O)[nH]c(=O)[nH]c1=O` gave IL-2 act -4.4, BRCA1 expr act 11.7%, Apoferritin bind -0.4%, PKM2 activator 28.2µM* and a7 integrin act 0.6%.
`c1cc[n+]2c(c1)-c1cccc[n+]1CC2` gave Apoferritin bind -1.2%.
CCc1ccc(-n2c(=O)c3sc4ccccc4c3n(CC(=O)NC3CCCC3)c2=O)cc1 was read as BRCA1 expr act 12.0% and Apoferritin bind 35.9%.
`CCN1/C(=C\C=C\C2=[N+](CC)c3ccccc3C2(C)C)C(C)(C)c2ccccc21` gave IL-2 act -0.9, BRCA1 expr act -93.9%, Apoferritin bind 28.2µM*, PKM2 activator -38.0% and a7 integrin act -65.1%.
For Nc1c(Br)cc2c3c(cccc13)-c1ccccc1-2 the results were IL-2 act 81.8*, BRCA1 expr act -34.9% and a7 integrin act -33.7%.
Screening O=C1NC(=O)N(c2ccc3c(c2)OCO3)C(=O)/C1=C\c1ccc(-c2ccccc2C(=O)O)o1 returned IL-2 act -0.7, BRCA1 expr act -9.7%, Apoferritin bind -0.3%, PKM2 activator 25.1µM* and a7 integrin act 14.0%.
CC(=O)NCC(N)C(=O)c1ccc(Cl)c(Cl)c1 (stereo not given) was read as BRCA1 expr act 0.0%.
C=CCN1C(=O)NC(=O)/C(=C\c2ccc(-c3ccccc3[N+](=O)[O-])o2)C1=O was read as IL-2 act -3.9, BRCA1 expr act -32.2%, Apoferritin bind 39.8µM*, PKM2 activator 25.3% and a7 integrin act -34.3%.
Screening COCCCNC(=O)c1c(NC(=O)c2ccccc2)n(Cc2ccccc2)c2nc3ccccc3nc12 returned IL-2 act 67.9*, BRCA1 expr act 8.0% and a7 integrin act 15.6%.
Screening CCOC(=O)c1c(/N=C/c2c(O)n(-c3cccc(C)c3)c(=O)[nH]c2=O)sc2c1CCCC2 returned IL-2 act 0.9, BRCA1 expr act 5.8%, Apoferritin bind -9.9%, PKM2 activator -0.5% and a7 integrin act 29.6%.
`CCN(CC)C(=O)c1ccc(NC(=O)c2cccc(S(=O)(=O)N3CCN(C)CC3)c2)cc1` gave IL-2 act -2.9, BRCA1 expr act -16.8%, Apoferritin bind -6.5%, PKM2 activator 0.3% and a7 integrin act 17.1%.
Screening C[C@@H]1O[C@@H](O[C@H]2CC[C@@H](O[C@H]3[C@H](O)C[C@H](c4ccc5c(c4O)C(=O)C4=C(C5=O)[C@@]5(O)C(=O)C[C@](C)(O[C@H]6CC[C@H](O[C@H]7C=CC(=O)[C@H](C)O7)[C@H](C)O6)C[C@@]5(O)C=C4)O[C@@H]3C)O[C@H]2C)C=CC1=O returned Apoferritin bind -23.8%.
Screening COc1ccc2nc(N3CCN(C(=O)CS(=O)(=O)c4ccc(C)cc4)CC3)sc2c1 returned Apoferritin bind 89.4%.
CCOC(=O)N1CCN(/[N+]([O-])=N/Oc2ccc([N+](=O)[O-])cc2[N+](=O)[O-])C(C)C1 (stereo not given) was read as Apoferritin bind 43.4%.
`Cc1ccc(N2CCN(C(=O)c3cn(CC4CCCCC4)nn3)C(C)C2)cc1` (stereo not given) gave IL-2 act -4.9, BRCA1 expr act 2.51µM* and a7 integrin act -42.5%.
`COc1cc(C2c3cc4c(cc3C(O)C3COC(=O)C23)OCO4)cc(OC)c1O` (stereo not given) gave Apoferritin bind 4.9%.
CC(=O)c1c(O)n(-c2cccc(Cl)c2)c(=O)[nH]c1=O (tested in a mixture with another compound) was read as IL-2 act -0.3, BRCA1 expr act -1.1%, Apoferritin bind -3.0%, PKM2 activator 1.4% and a7 integrin act 16.1%.
`COc1ccc(-c2nc(SCC(=O)NC(C)CCc3ccccc3)n[nH]2)cc1` (stereo not given) gave Apoferritin bind 196.8%.
